Screens as filed in PubChem BioAssay.
This is a sample that favours compounds with a hit; in the whole collection about 3.2% have one here.
DENV2 CPE: inhibitors of DENV2 cytopathic effect | 350,000 tested, 1.7% active | CPE inhibition, % at 9.99 µM | DENV2-infected cells, cytopathic effect rescue, plate reader; in the data active = CPE inhibition above about 20%, passing the limit was not always enough; inconclusive = no clear call, values can overlap the other calls; tested in BHK-21 cells
ERAP1 HTS inh: inhibitors of human ERAP1 aminopeptidase; Q9NZ08; recombinant ERAP1, Leu-AMC fluorescence, 60 min; inhibition, % at 10.7 µM; 340,000 tested, 0.15% active; AID 652197;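 active = mean replicate inhibition of at least 30%, or all replicates individually reaching that 30% level; inactive = mean below 30% and not every replicate reaching it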
Target sequence (Q9NZ08 whole entry, looked up): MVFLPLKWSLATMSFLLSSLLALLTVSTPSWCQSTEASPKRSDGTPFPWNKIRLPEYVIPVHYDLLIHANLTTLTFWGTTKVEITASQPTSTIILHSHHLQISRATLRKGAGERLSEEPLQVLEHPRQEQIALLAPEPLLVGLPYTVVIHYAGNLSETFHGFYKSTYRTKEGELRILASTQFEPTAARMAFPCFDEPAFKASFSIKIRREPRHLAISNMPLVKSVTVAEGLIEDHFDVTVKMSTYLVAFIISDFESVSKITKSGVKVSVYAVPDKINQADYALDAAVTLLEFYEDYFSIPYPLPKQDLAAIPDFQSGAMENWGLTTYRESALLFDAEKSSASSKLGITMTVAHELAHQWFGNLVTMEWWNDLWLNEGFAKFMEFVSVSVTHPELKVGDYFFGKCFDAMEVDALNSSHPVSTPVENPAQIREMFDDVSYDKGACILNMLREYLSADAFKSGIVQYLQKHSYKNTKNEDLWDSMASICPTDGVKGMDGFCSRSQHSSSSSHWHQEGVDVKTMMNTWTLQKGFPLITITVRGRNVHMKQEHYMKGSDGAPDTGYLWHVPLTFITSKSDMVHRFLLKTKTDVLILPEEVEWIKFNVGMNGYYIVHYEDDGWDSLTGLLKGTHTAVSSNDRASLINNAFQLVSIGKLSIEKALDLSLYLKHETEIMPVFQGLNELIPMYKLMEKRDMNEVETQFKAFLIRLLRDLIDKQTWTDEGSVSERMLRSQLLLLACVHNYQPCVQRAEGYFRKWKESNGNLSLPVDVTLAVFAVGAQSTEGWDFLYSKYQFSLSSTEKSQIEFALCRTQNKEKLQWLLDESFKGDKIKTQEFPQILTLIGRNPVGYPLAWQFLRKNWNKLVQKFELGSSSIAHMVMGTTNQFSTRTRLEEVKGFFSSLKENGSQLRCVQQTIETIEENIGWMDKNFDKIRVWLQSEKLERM
rRNA inh HTS: inhibitors of bacterial rRNA selective over humanized ribosomes. E. coli WT GFP vs humanized-ribosome RFP mutants, fluorescence, 24 h; stronger effect = lower value; DMSO median 0, no signal -100. GFP signal change (wild-type ribosome), % (no concentration beside the values). 350,000 tested, 1.6% active;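 active = significant combined selectivity score with lowered wild-type GFP, culture density cut under 30%, mutant RFP and density less affected; inactive = any of these conditions unmet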
INS-1E GSIS act: primary screen for activators of insulin secretion dependent on glucose, INS-1E cells, GLuc reporter luminescence | INS-1E GLuc reporter insulin secretion, 2-3 h | activation, % at 16.6 µM | 370,000 tested, 0.61% active | AID 743287;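 active = lowest replicate activation of at least 40%, so every replicate reaches that level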
CaV13 ICDI inh: Primary screen for inhibitors of IQ motif and Ca2+-dependent inactivation inhibitor domain binding in CACNA1D, Förster resonance energy transfer in living cells, … | HEK cells, CFP/YFP FRET ICDI-IQ, plate reader, 10 min; percent FRET-ratio fall versus neutral wells | inhibition, % at 12.3 µM | 340,000 tested, 0.098% active | AID 743397;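 active = mean replicate inhibition of at least 30% and at least 1% of replicates passing that level; inconclusive = only one of the two criteria is met; inactive = neither criterion is met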
PGC1a acetyl inh: modulators of PGC1a acetylation. U2OS PGC1a acetylation, AlphaScreen anti-acetyl-lysine; with virally co-expressed GCN5 acetyltransferase. inhibition, % at 15.6 µM. 350,000 tested, 0.17% active. AID 651687;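 active = every replicate shows inhibition of at least 40%; inconclusive = mean inhibition at least 40% but some replicate below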
Large screens that a line does not name were inactive; ! = a repeat was not active.

C[C@@H]1CCCCO[C@H](CN(C)C(=O)Nc2cccc3ccccc23)[C@@H](C)CN([C@H](C)CO)C(=O)c2cc(NS(=O)(=O)c3ccc(F)cc3)ccc2O1	none (no result: CaV13 ICDI inh)
COc1ccc(C#Cc2ccc3c(c2)O[C@H](CN(C)S(=O)(=O)c2ccccc2F)[C@@H](C)CN([C@@H](C)CO)S3(=O)=O)cc1	none (no result: CaV13 ICDI inh)
O=C(N/N=C/c1cc(Br)c(O)c(Br)c1O)c1ccc2c(c1)OCCO2	rRNA inh HTS -19.2
COC(=O)c1c(NC(=O)c2ccc(N(C)S(=O)(=O)c3ccc(C)cc3)cc2)sc2c1CCCC2	none (no result: PGC1a acetyl inh)
COc1cccc(/C=N/NC(=O)c2ccc(N3CCCC3=O)cc2)c1	rRNA inh HTS -19
CC1(C(=O)NCc2cc(F)cc(C(F)(F)F)c2)C=CC2(CCCCC2)N1C(=O)c1ccccc1 (stereo unspecified)	DENV2 CPE 100
COc1cccc(-c2ccc(C3[C@@H]4CN(S(=O)(=O)c5ccccc5C)C[C@H]3N4)cc2)c1 (stereo partly specified)	none (no result: CaV13 ICDI inh)
Cc1cccc(C)c1NC(=O)C1(C)CSCC(=O)N1Cc1cccc(C(F)(F)F)c1 (stereo unspecified)	DENV2 CPE 34 (no result: PGC1a acetyl inh)
CCCCc1nn(-c2cc(Cl)ccc2OC)c2c1C(=O)CC(C)(C)C2	DENV2 CPE 43
O=C(NCc1cccnc1)C(=O)NCC(c1ccco1)N1CCN(c2ccccc2)CC1 (stereo unspecified)	DENV2 CPE 21
NC(=O)CC(NC(=O)Cc1cccc2ccccc12)c1ccc(N2CCCCCC2)c([N+](=O)[O-])c1 (stereo unspecified)	none (no result: INS-1E GSIS act)
Cc1ccc(-c2ccc3c(c2)O[C@@H](CN(C)C(=O)Nc2ccc(F)cc2)[C@@H](C)CN([C@@H](C)CO)S3(=O)=O)cc1	DENV2 CPE 30 (no result: CaV13 ICDI inh)
CC(C)NC(=O)Nc1ccc2c(c1)C(=O)N([C@@H](C)CO)C[C@H](C)[C@H](CN(C)C(=O)Nc1ccc3c(c1)OCO3)O2	DENV2 CPE 87 (no result: CaV13 ICDI inh)
CCC(=O)N(C)C[C@@H]1Oc2cc(C#CC3CCCC3)ccc2S(=O)(=O)N([C@H](C)CO)C[C@H]1C	none (no result: CaV13 ICDI inh)
CC(NC(=S)NC1CCC(C(C)(C)C)CC1)c1ccccc1 (stereo unspecified)	DENV2 CPE 23
O=C(NCc1nc2ccccc2[nH]1)C1=C[C@H](C2CC2)C[C@H](OCc2ccc(CO)cc2)O1	none
Cc1noc(C)c1NC(=O)N(C)C[C@H]1Oc2ncc(/C=C/c3ccccc3)cc2C(=O)N([C@H](C)CO)C[C@@H]1C	none (no result: CaV13 ICDI inh)
CC(C)NC(=O)N(C)C[C@@H]1Oc2cc(C#Cc3ccccn3)ccc2S(=O)(=O)N([C@H](C)CO)C[C@H]1C	DENV2 CPE 22.3 (no result: CaV13 ICDI inh)
C[C@H]1CN([C@@H](C)CO)C(=O)c2cc(NC(=O)c3ccncc3)ccc2O[C@H]1CN(C)C(=O)Nc1ccccc1	DENV2 CPE 64.4 (no result: CaV13 ICDI inh)
O=C(Nc1cc(F)ccc1F)N1CCCCN2[C@H](CO)[C@H](c3ccc(-c4ccncc4)cc3)[C@@H]2C1	none (no result: CaV13 ICDI inh)
Nc1[nH]c(C(=O)c2ccccc2)c(-c2ccccc2Cl)c1C(=O)c1ccccc1	rRNA inh HTS -27.4 (no result: PGC1a acetyl inh)
COC(=O)C[C@@H]1OC[C@H](C(C)C)N1S(=O)(=O)c1ccc(C)cc1	INS-1E GSIS act 44.2 (no result: rRNA inh HTS, PGC1a acetyl inh)
CCc1c(C(=O)NC2CCCCC2)[nH]c(C)c1C(C)=O	PGC1a acetyl inh 93 (no result: DENV2 CPE, ERAP1 HTS inh, rRNA inh HTS, INS-1E GSIS act)
C[C@@H]1CN([C@@H](C)CO)C(=O)c2cc(NC(=O)CCC(F)(F)F)ccc2O[C@@H]1CN(C)Cc1ccc2c(c1)OCO2	DENV2 CPE 29 (no result: CaV13 ICDI inh)
COc1ccc(CN(C)C[C@@H]2Oc3ccc(NC(=O)C4CCCCC4)cc3C(=O)N([C@H](C)CO)C[C@H]2C)cc1	none (no result: CaV13 ICDI inh)
CC1CCCCN1c1ncnc2ccccc12 (stereo unspecified)	none (no result: DENV2 CPE, ERAP1 HTS inh, rRNA inh HTS, INS-1E GSIS act)
O=C(CCCSc1nc2ccccc2s1)NCc1ccc2c(c1)OCO2	rRNA inh HTS -28 (no result: PGC1a acetyl inh)
O=C(CCCOc1ccccc1)N1CCN(S(=O)(=O)c2ccc(Cl)cc2)CC1	none
CC(C)(CNS(C)(=O)=O)SCc1ccc(Cl)cc1	rRNA inh HTS -32
O=C(CSc1ccncc1)Nc1ccc(S(=O)(=O)Nc2nccs2)cc1	none (no result: PGC1a acetyl inh)
N#Cc1ccc(-c2ccc3c(c2)[C@@H]2[C@@H](CCN2C(=O)C2CCCC2)[C@@H](CO)N3)cc1	INS-1E GSIS act 41 (no result: CaV13 ICDI inh, PGC1a acetyl inh)
C[C@@H]1CN([C@H](C)CO)S(=O)(=O)c2ccc(-c3cccc(C#N)c3)cc2O[C@H]1CN(C)C(=O)Nc1cc(F)ccc1F	DENV2 CPE 29!
CCOC(=O)C1=C[C@@H](C(C)C)N(S(=O)(=O)c2ccc([N+](=O)[O-])cc2)[C@H]1c1ccccc1	DENV2 CPE inconclusive (no result: CaV13 ICDI inh)
Cc1ccc(S(=O)(=O)N(C)C[C@@H]2OCCCC[C@@H](C)Oc3ccc(NS(=O)(=O)c4ccccc4)cc3C(=O)N([C@@H](C)CO)C[C@@H]2C)cc1	none (no result: CaV13 ICDI inh)
COc1ccc(-c2cc(C#N)nc(Cl)n2)cc1	none (no result: ERAP1 HTS inh, INS-1E GSIS act)
COCC(=O)N1[C@H](CO)[C@H]2c3ccccc3NC[C@H]21	DENV2 CPE 32 (no result: CaV13 ICDI inh)
CC(=O)Nc1ccc(S(=O)(=O)N2CCCCC2c2cccnc2)cc1 (stereo unspecified)	none (no result: DENV2 CPE, ERAP1 HTS inh, rRNA inh HTS, INS-1E GSIS act)
Fc1ccccc1NC(=S)Nn1cnnc1	DENV2 CPE 44
COc1ccc(C(CC(=O)N2CCCC(C)C2)c2c(O)cc(OC)cc2OC)cc1 (stereo unspecified)	none (no result: INS-1E GSIS act)
Cc1noc(C)c1S(=O)(=O)Nc1ccc2c(c1)C(=O)N([C@@H](C)CO)C[C@@H](C)[C@H](CN(C)C(=O)CCCN(C)C)OCCCC[C@H](C)O2	none (no result: DENV2 CPE, ERAP1 HTS inh, CaV13 ICDI inh)
COc1cc(/C=C2/SC(=S)N(CC(=O)Nc3cccnc3)C2=O)cc(OC)c1OC	none (no result: DENV2 CPE, ERAP1 HTS inh, rRNA inh HTS, PGC1a acetyl inh)
C[C@@H]1CN([C@H](C)CO)C(=O)c2cc(NC(=O)CCCN(C)C)ccc2O[C@@H]1CN(C)Cc1ccccc1	none (no result: CaV13 ICDI inh)
O=C1CS(=O)(=O)C(c2ccccc2)N1c1ccc(-c2ccccc2)cc1 (stereo unspecified)	none (no result: rRNA inh HTS, INS-1E GSIS act, CaV13 ICDI inh, PGC1a acetyl inh)
CC(C)(C)C1CCC(OCC(O)CN2CCN(c3ccccn3)CC2)CC1 (stereo unspecified)	rRNA inh HTS -35
COc1ccc(CN(C)C[C@@H]2Oc3ccc(NC(=O)Nc4ccc(C(F)(F)F)cc4)cc3C(=O)N([C@H](C)CO)C[C@@H]2C)cc1	DENV2 CPE 28.6 (no result: CaV13 ICDI inh)
C[C@@H]1CN([C@H](C)CO)C(=O)c2cc(NC(=O)Cc3cn(C)c4ccccc34)ccc2O[C@@H]1CN(C)Cc1ccc(C(=O)O)cc1	none (no result: CaV13 ICDI inh)
CCOc1ccc(N(C)S(=O)(=O)c2ccc3[nH]cc(C(=O)NCCOC)c(=O)c3c2)cc1	INS-1E GSIS act 66
C[C@H](NC(=O)C1CCN(S(=O)(=O)c2ccccc2)CC1)C(=O)NCc1cccnc1	DENV2 CPE 37
O=C(N[C@H]1CC[C@H](CCNS(=O)(=O)c2ccc(Cl)cc2)O[C@@H]1CO)c1cnccn1	DENV2 CPE 49 (no result: CaV13 ICDI inh)
C[C@H](CO)N1C[C@H](C)[C@@H](CN(C)C)OCCCC[C@H](C)Oc2ccc(NC(=O)c3ccncc3)cc2C1=O	DENV2 CPE 64.8 (no result: CaV13 ICDI inh)
